Screening data as filed in PubChem.
Ba/F3 V617F tox: reduced viability of JAK2V617F-dependent Ba/F3 cells, primary screen, JAK2V617F inhibitor project, cell-based, Ba/F3 EpoR-JAK2V617F, luminescence; ATP luminescence; hit rate 1.1% among 220,000; AID 1446, 2008; inhibition, % at 5.6 µM;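 active = inhibition above the campaign mean plus 3 SD over all tested compounds, cut at about 24% in these data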;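 also: cytokine-independent growth of Ba/F3 cells driven by EpoR plus mutant JAK2; 0% = DMSO-treated cells and 100% = JAK inhibitor I control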
KLF5 inh: KLF5 expression inhibitors, primary screen, DLD-1 cells, luminescence; DLD-1 KLF5 promoter-luciferase reporter; inhibition, % at 5 µM; hit rate 0.23% among 290,000; AID 1700, 2009;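 active = inhibition above a per-plate limit of that plate's mean compound inhibition plus 3 SD, cut at about 60% in these data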;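 also: 0% = DMSO wells and 100% = LY294002 at 200 µM; higher means less KLF5 promoter-driven luciferase light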
BaF3 parental: parental Ba/F3 cell viability inhibition, counter-screen for JAK2V617F inhibitor project, murine pro-B, CellTiter-Glo luminescence. CellTiter-Glo ATP luminescence. hit rate 1.1% among 220,000. inhibition, % at 5.6 µM. AID 1486, 2009;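 active = inhibition above a per-campaign cutoff, the mean inhibition of all tested compounds plus 3 SD, cut at about 27% in these data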;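 also: 0% = DMSO wells and 100% = JAK Inhibitor I control wells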
IEC-6 tox-1: cytotoxicity in IEC-6 intestinal epithelial cells, primary screen, cytotoxicity control for KLF5 inhibitor project, cell-based, luminescence | hit rate 0.78% among 290,000 | AID 1825, 2009 | IEC-6 cytotoxicity, luminescence viability | inhibition, % at 5 µM;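 also: 0% = plate median of test compound wells and 100% = cytotoxic reference compound wells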
APP 5UTR inh: inhibitors of APP translation via 5'UTR reporter, primary screen, APP 5'UTR luciferase, SH-SY5Y cells | SH-SY5Y APP 5'UTR-luciferase reporter, luminescence | inhibition, % at 2 µM | hit rate 0.82% among 190,000;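 active = inhibition above a set limit, derived from the sample mean plus 3 SD, cut at about 45% in these data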
KLF5 inh confirm: KLF5 expression inhibitors, confirmation, DLD-1 cells, luminescence. shares compounds with KLF5 inh. DLD-1 KLF5 promoter firefly luciferase reporter. inhibition, % at 4 µM. hit rate 79% among 610. AID 1834, 2009;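 active = inhibition above a set limit taken from the earlier primary screen, cut at about 63% in these data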;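 also: 0% = DMSO wells and 100% = LY294002 at 200 µM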
IEC-6 tox-2: cytotoxicity in rat IEC-6 cells, cytotoxicity control for KLF5 inhibitor project, cell-based, luminescence, triplicate. inhibition, % at 4 µM. shares compounds with KLF5 inh. hit rate 56% among 610. IEC-6 rat intestinal cells, viability luminescence; in the data active = inhibition above about 23%;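 also: cells exposed to compounds for 48 hours before viability read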
IEC-6 cytotox cf: cytotoxic compounds in IEC-6 epithelial cells, confirmation, cytotoxicity control, cell-based, luminescence. AID 1907, 2009. inhibition, % at 5 µM. hit rate 63% among 1,900. shares compounds with IEC-6 tox-1. IEC-6 rat intestinal epithelial viability;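 also: 0% = vehicle and 100% = reference cytotoxic drug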
Numbers without * were called inactive; . = not tested or not shown. A selection: hits, their analogues and other compounds. The true share with any hit is near 1.9%. Rule as the data show it, unless noted: active = inhibition above about 22%; inactive = the rest.

SMILES	Ba/F3 V617F tox	KLF5 inh	BaF3 parental	IEC-6 tox-1	APP 5UTR inh	KLF5 inh confirm	IEC-6 tox-2	IEC-6 cytotox cf
COc1cccc(/C=N/Nc2snc(SC)c2C#N)c1	1	17	3	44*	-30	.	.	37*
C/C(=N\NC(=O)c1ccccc1NC(=O)c1ccc(Cl)cc1)c1ccncc1	19	65*	21	13	-62	107*	67*	.
Cc1cc(C(=O)NC2CCCc3c2cnn3-c2ccc(C)c(C)c2)nc(C)n1 (stereo not given)	.	-1	.	3	.	.	.	.
CC(=O)c1ccc(Nc2cc(C)nc3c(C)cc(C)cc23)cc1	81*	67*	81*	73*	89*	79*	49*	.
O=C(Nc1ccc(S(=O)(=O)N2CCOCC2)cc1)c1ccc([N+](=O)[O-])o1	68*	99*	66*	67*	.	5	8	11
O=C(NCC1(O)CCCCC1)C1CCC(=O)N(Cc2cccc(C(F)(F)F)c2)C1 (stereo not given)	.	-24	.	4	.	.	.	.
O=C1c2ccccc2NC(c2ccc(O)cc2)N1c1ccccc1 (stereo not given)	.	-52	.	-2	.	.	.	.
CCN(CC)c1ccc(NC(=O)CCS(=O)(=O)c2ccc(Br)cc2)c(C)c1	.	-1	.	-9	.	.	.	.
COc1cc(/C=C2\SC(=S)N(Nc3ccccc3)C2=O)ccc1O	-2	-68	4	12	-34	.	.	.
Cc1cc(=O)[nH]c(-c2ccccc2OC(F)(F)F)n1	-5	7	1	2	.	.	.	.
Cc1ccc(C)c(N(C(=O)c2ccco2)C(C(=O)NC2CCCC2)c2ccco2)c1 (stereo not given)	.	12	.	0	.	.	.	.
CCn1ccnc1CN1CCCCC1C(=O)Nc1ccc(Oc2cccnc2)cc1 (stereo not given)	.	2	.	9	.	.	.	.
CCOc1ccc(Nc2nc(N)c3ccccc3n2)cc1	.	81*	.	20	.	56	10	.
Cc1cccc(NS(=O)(=O)c2cc(NC(=O)CC(=O)c3ccc([N+](=O)[O-])cc3)ccc2C)c1	2	-27	8	3	-6	.	.	.
COc1ccc(/C=C/C(=O)c2cc(F)ccc2OC(=O)c2ccccc2OC)cc1OC	3	70*	10	52*	89*	84*	40*	41*
Cn1c2c(c(=O)n(C)c1=O)C(C(F)(F)F)(C(F)(F)F)N=C(c1ccc(Cl)cc1)N2	95*	81*	86*	37*	51*	84*	57*	92*
CCn1c2ccccc2c2cc(NC(=O)c3cc(OC)c(OC)c(OC)c3)ccc21	87*	83*	86*	92*	8	89*	86*	89*
CCn1cc(CN2CCCC(C(=O)Nc3ccc(-c4cscn4)cc3)C2)c(C)n1 (stereo not given)	.	-24	.	-3	.	.	.	.
N/C(=N\OC(=O)c1ccc(Cl)cc1Cl)c1ccccn1	14	95*	22	14	-32	46	3	.
CCCOc1cccc(C2C(C(=O)c3ccc(C)o3)=C(O)C(=O)N2c2nc(C)c(C(C)=O)s2)c1 (stereo not given)	.	-29	.	-11	.	.	.	.
Cc1c(C(=O)N(C)c2ccc(Cl)cc2)cnn1-c1ccccc1	.	-53	.	-4	.	.	.	.
CCn1nc(C(=O)OCC(=O)N2CC(=O)Nc3ccccc32)c2ccccc2c1=O	0	-9	2	4	1	.	.	.
CSc1nnc2c3ccccc3n(Cc3ccccc3)c2n1	7	12	4	-5	11	.	.	.
COc1ccc(OC)c(Nc2c3c(nc4ccccc24)CCC3)c1	.	64*	.	85*	.	111*	63*	58*
COC(=O)c1cc(C(=O)N2CCN(c3ccccc3OC)CC2)cc([N+](=O)[O-])c1	67*	74*	71*	69*	92*	80*	63*	.
SMILES	Ba/F3 V617F tox	KLF5 inh	BaF3 parental	IEC-6 tox-1	APP 5UTR inh	KLF5 inh confirm	IEC-6 tox-2	IEC-6 cytotox cf
COc1cccc(C(NC(C)=O)c2ccc3cccnc3c2O)c1 (stereo not given)	.	91*	.	99*	.	97*	81*	75*
O=C(/C=C\c1ccco1)Nc1nc(-c2ccccc2)cs1	0	-59	0	-1	.	.	.	.
COc1ccc(C2c3cc(OC)c(OC)cc3CCN2C(=O)c2ccccc2)cc1OC (stereo not given)	.	-13	.	-2	.	.	.	.
C/C(=N\NC(=O)c1n[nH]c2c1CCC2)c1cccs1	72*	75*	73*	81*	.	71*	3	17
CCOc1cc(C#N)c(NC(=O)c2cccnc2)cc1OCC	84*	73*	77*	82*	89*	79*	50*	56*
Cc1ccc(C(=O)c2cc([N+](=O)[O-])ccc2N2CCCCC2)cc1	80*	56	76*	89*	.	.	.	65*
C/C(=N\NC(=O)c1c([N+](=O)[O-])c(C)nn1C)c1ccc(NC(=O)C2CCCC2)cc1	.	65*	.	77*	.	76*	54*	64*
CCc1cc(C(=O)N2CCCC(CCC(=O)N3CCN(c4ccccn4)CC3)C2)no1 (stereo not given)	4	-25	1	9	11	.	.	.
CCCOc1ccc(C(=O)CCNC(Cc2c[nH]c3ccccc23)C(=O)O)cc1 (stereo not given)	.	-34	.	4	.	.	.	.
Cc1cccc2c(C(=O)N3CCN(c4ccccc4)CC3)cc(-c3ccncc3)nc12	.	64*	.	71*	.	71*	46*	53*
Cc1ccccc1/C=N/Nc1nc2ccccc2[nH]1	5	-15	9	7	-94	.	.	.
Oc1ccc(Br)cc1CNc1cccc2cccnc12	.	5	.	44*	.	.	.	0
CC[n+]1c(C)sc2sc3ccccc3c21	0	-46	-8	2	.	.	.	.
Cc1ccc2nc(NC(=O)CCCc3nc4ccccc4s3)sc2c1	2	88*	21	-1	-62	98*	6	.
O=C(NC(=O)c1ccccc1)Nc1ccccn1	.	84*	.	13	.	66*	33*	.
COc1ccc(/C=C/C(=O)c2cc(Br)ccc2O)cc1OC	2	-8	5	-10	-5	.	.	.
CCOc1ncccc1C(=O)N1CCN(c2cccc(C)c2C)CC1	81*	73*	81*	86*	95*	85*	60*	54*
CCN(CC)c1ccc(/C=N/N=C(N)N)c(O)c1	78*	75*	75*	69*	92*	77*	67*	57*
